Bioassay records (PubChem BioAssay)
Most compounds without a hit are left out; they make up all but 2.4% or so of the library.
ELG1 repair inh: blocks ELG1-dependent DNA repair in HEK293T cells; Potency, µM (series often up to 46.1 µM), without a hit: top-dose activity change, negative = inhibition, most hits filed as inhibitors; hit rate 2.3% among 330,000; HEK293T ELG1-luciferase reporter, luminescence, 16 h; DNA damage induced by 5-fluorouridine; note: % is set by controls: 0 for no effect and ±100 for the full control effect; nearly all actives have a fitted effect of over 55% in size
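In this reporter screen, reduction of luminescence relative to DMSO vehicle indicated activity. Compounds and 5-fluorouridine were added together to 2,000 cells per well, incubated for 16 hr at 37 °C, then developed with ONE-Glo.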
Rango release inh: prevents RanGTP from dissociating the Rango-importin beta complex; O95149+P62826; Biochemical FRET Rango-importin beta, RanGTP-induced dissociation; Potency, µM (highest dose often 46.1 µM), for inactives: top-dose activity change, negative = inhibition; hit rate 0.071% among 340,000; AID 540253; calls by dose curve; note: % of control where 0% means no effect; nearly all actives have a fitted effect of over 45% in size
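Rango FRET biosensor (snurportin-1 IBB flanked by N-terminal EYFP and C-terminal CFP10) at 0.1 uM, with 0.25 uM importin beta in PBS, 1mM DTT, 0.02% Tween-20, 0.1% BSA. 0.6 uM Ran, 2mM GTP and 0.2 uM RCC1 were then added for 45 min at room temperature. Inhibition read as loss of FRET rise.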
PKM2 act: activators of human pyruvate kinase M2; P14618; purified PKM2, Kinase-Glo ATP luminescence, activation; response scale: 0% is enzyme alone, no compound; Potency, µM (series often up to 57.5 µM), for the others: at the highest dose activation, most hits filed as activators; hit rate 0.34% among 260,000; AID 1631; note: % is set by controls: 0 for no effect and ±100 for the full control effect; nearly all actives have a fitted effect of over 55% in size
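Purified hPK-M2 (>95% pure) converted ADP (0.1 mM final) to ATP with 0.5 mM PEP in 50 mM imidazole pH7.2, KCl, MgCl2, Tween 20, BSA; 1 h at room temperature. ATP detected by Kinase-Glo luminescence.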
PGK inhibitor: inhibitors of T. brucei phosphoglycerate kinase. AID 602233. Potency, µM (top dose mostly 57.5 µM), for the others: at the top dose activity change, negative = inhibition, most hits filed as inhibitors. PGK/GAPDH coupled, Kinase-Glo luminescence, 60 min. P07378. hit rate 0.043% among 380,000; note: % is set by controls: 0 for no effect and ±100 for the full control effect; nearly all actives have a fitted effect of over 60% in size
Target sequence (P07378 whole entry, looked up): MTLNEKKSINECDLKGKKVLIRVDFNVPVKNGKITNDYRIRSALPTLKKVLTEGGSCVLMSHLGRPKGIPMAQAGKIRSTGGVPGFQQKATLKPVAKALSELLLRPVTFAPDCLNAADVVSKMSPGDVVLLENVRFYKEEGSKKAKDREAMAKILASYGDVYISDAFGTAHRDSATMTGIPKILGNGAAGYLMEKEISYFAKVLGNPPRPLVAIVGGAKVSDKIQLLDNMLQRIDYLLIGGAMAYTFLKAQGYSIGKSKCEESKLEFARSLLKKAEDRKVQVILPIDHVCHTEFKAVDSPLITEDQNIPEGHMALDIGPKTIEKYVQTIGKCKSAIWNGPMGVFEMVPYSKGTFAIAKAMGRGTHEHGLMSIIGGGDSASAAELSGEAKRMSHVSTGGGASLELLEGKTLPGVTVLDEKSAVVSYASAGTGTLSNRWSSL
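Recombinant glycosomal PGK reaction used 1,3-bisphosphoglycerate generated in-well by GAPDH (100nM final) in 100mM TEA pH 7.6, 5mM MgCl2, 0.01% Tween-20. After 60 minutes at room temperature, ATP was read by Kinase-Glo Plus luminescence end-point.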
Tb PFK block: T. brucei PFK enzyme inhibition | O15648 | T. brucei PFK, ADP-Glo luminescence | Potency, µM (titrated, usually from 57.5 µM), for the others: at the highest dose activity, negative = inhibition, most hits filed as inhibitors | hit rate 0.17% among 330,000;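 note: 0% = uninhibited 1x PFK enzyme wells and -100% = no-enzyme wells; nearly all actives have a fitted effect of over 60% in size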
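PFK 1.25 nM, F6P 0.5 mM, ATP 0.1 mM, 0.1 M TEA pH 8.0, 5 mM MgCl2, 0.01% Tween20, 0.1% BSA; 45 min RT. ADP-Glo readout. qHTS titration up to 57 uM; curves fitted, compounds curve-classed.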
Rango-impB inh: prevents formation of the Rango-importin beta complex; Q14974; Rango CFP/YFP FRET sensor + importin beta, 45 min; Potency, µM (top dose mostly 92.2 µM), without a hit: at the top dose inhibition of complex formation; hit rate 0.031% among 340,000; AID 540263; calls by dose curve;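 note: 0% = DMSO wells and 100% = buffer wells lacking importin beta; nearly all actives have a fitted effect of over 15% in size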
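Inhibition scored from the CFP 486 nm/YFP 530 nm FRET ratio 45 min after adding 0.125 microM importin beta to 50 nM Rango biosensor preincubated 5 min with compound (room temperature, PBS with DTT, Tween-20, BSA). No-importin wells as positive control.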
* hit, by the source's call; i = inactive; u = inconclusive; x = no result given. Unless noted, calls come from the whole dose curve; as a rule, active = well fitted curve in the direction sought with a large enough effect; inconclusive = small, poorly fitted or top-dose-only effect, or another doubt; inactive = no such curve, though single readings can be large; an effect the other way counts as inactive or inconclusive. Potency is the fitted concentration of half-maximal effect.

SMILES	ELG1 repair inh	Rango release inh	PKM2 act	PGK inhibitor	Tb PFK block	Rango-impB inh
NC(=O)COc1ccc(NC(=O)CC23CC4CC(CC(C4)C2)C3)cc1	-9%	-6%	2%	-1%	-1%	1%
O=C(COC(=O)c1cccc(OC(F)F)c1)Nc1ncccn1	13%	-14%	x	-11%	-18%	3%
CCOC(=O)Cc1csc(NC(=O)c2ccc(S(=O)(=O)N3CCCCC3)cc2)n1	-34%	2%	0%	2%	0%	1%
COc1ccc(OCCN2CCN(C(=O)c3ccc(OC(F)F)c(OC)c3)CC2)cc1	-26%	13%	-12%	-2%	2%	0%
CC1(C)Cc2c(c(N3CCOCC3)nc3sc(C(N)=O)c(N)c23)CO1	5.2µM*	6%	10%	i	0%	0%
CCc1nc(SCC(=O)N2CCC(C)CC2)c2c(=O)n(C)c(=O)n(C)c2n1	21µM*	0%	1%	i	0%	u
Cc1ccc(-c2csc3ncnc(Oc4ccc5c(C)cc(=O)oc5c4)c23)cc1	18µM*	31%	-18%	-12%	-1%	-5%
COc1ccccc1NC(=O)c1oc2ccccc2c1NC(=O)C1CC1	3%	1%	x	7%	0%	-1%
COc1ccc2c(C)c(CC(=O)N3CCN(C(=O)C4COc5ccccc5O4)CC3)c(=O)oc2c1 (stereo not given)	23µM*	-10%	x	-1%	-1%	2%
COc1cccc(-n2nnnc2SCC(=O)Nc2ccc3c(c2)OCCO3)c1	-1%	16%	-4%	3%	-21%	0%
Cc1ccc(-n2ncc3c(NCCC4=CCCCC4)ncnc32)cc1C	x	x	x	i	x	x
CCOc1ccc2nc(Cl)c(CN(C(C)=O)C3CCCCC3)cc2c1	-13%	0%	5%	-7%	12%	0%
CCCCCn1c(N)c(-c2nc3ccccc3s2)c2c([N+](=O)[O-])nn(CC)c(=O)c21	2.6µM*	22%	-15%	4%	-1%	5%
Cc1c(C(=O)Nc2ccc(-c3nnc4n3CCCCC4)cc2)oc2c1ccc1ccccc12	16µM*	7%	-6%	10%	11%	5%
CCCN(CCC)S(=O)(=O)c1ccc(C(=O)Nc2nnc(-c3cc(OC)cc(OC)c3)o2)cc1	1.5µM*	6%	-2%	i	7%	0%
O=C(CSc1nnc(-c2ccc(Br)cc2)o1)N1CCN(C(=O)c2ccco2)CC1	23µM*	-10%	0%	x	0%	u
COc1cc(NC(=O)c2ccco2)c(OC)cc1NC(=O)CCC(=O)Nc1cc(C)cc(C)c1	21µM*	6%	10%	11%	-1%	-3%
O=C(CSc1ccccc1)N1CCN(S(=O)(=O)c2cccs2)CC1	21%	-8%	1.1µM*	5%	-10%	3%
COc1ccc(C2NC(=O)NC(C)=C2C(=O)OCc2ccc3c(c2)OCO3)cc1OC (stereo not given)	10µM*	-3%	-18%	-5%	-4%	3%
CCCCNc1c(-c2cccc(-c3ccc(OC)cc3)c2)nc2ccc(C)cn12	3.2µM*	u	x	-2%	-7%	u
COc1ccccc1NC(=O)C1CCCN(c2ncnc3c2nc2n3CCCCC2)C1 (stereo not given)	21µM*	-8%	x	1%	1%	3%
Cc1ccc(C)c(S(=O)(=O)c2cn(Cc3ccccc3)c3cc(F)c(F)cc3c2=O)c1	x	x	x	-1%	x	x
CC(C)Cn1c(N)c(C(=O)COC(=O)/C=C/c2cccs2)c(=O)n(C)c1=O	9.2µM*	-17%	-3%	-6%	0%	3%
CC(C)N(Cc1nc(-c2ccc(Cl)cc2)no1)C(=O)CCCN1C(=O)c2ccccc2C1=O	23µM*	-15%	-1%	-11%	6%	0%
COc1cc(/C=N/NC(=O)Cc2csc(N3CCOCC3)n2)cc(OC)c1O	-4%	-1%	22%	-1%	0%	-3%
SMILES	ELG1 repair inh	Rango release inh	PKM2 act	PGK inhibitor	Tb PFK block	Rango-impB inh
O=C1C2C3C=CC(C4CC34)C2C(=O)N1/N=C/c1ccc(-c2ccc(F)cc2[N+](=O)[O-])o1 (stereo not given)	u	-17%	-1%	3%	1%	2%
COCCCNC(=O)/C(C#N)=C/c1c(N2CCN(c3ccccc3)CC2)nc2c(C)cccn2c1=O	21µM*	17%	x	x	-4%	1%
Cc1cc2c(NC(=O)Nc3ccccc3)cccc2nn1	u	0%	15%	i	9%	2%
CCOC(=O)C(=CNc1cc(C)nn1-c1ccc(C)cc1)C(=O)OCC	13µM*	-15%	2%	1%	1%	-2%
CCOc1ccc(NC(=O)CSc2ncn[nH]2)c([N+](=O)[O-])c1	9%	3%	16µM*	-2%	1%	0%
Cc1ccc2c(c1)sc1nc(=O)n(-c3ccc(Cl)cc3)c(=O)n12	28%	-11%	0%	i	6%	5%
CN(C)S(=O)(=O)c1cccc(NC(=S)N/N=C/c2ccc(O)c(O)c2O)c1	16µM*	-13%	6%	-1%	u	u
COc1cccc(OC)c1C(=O)OCCCOC(=O)c1c(OC)cccc1OC	21µM*	15%	-10%	-3%	0%	-1%
O=C(Nc1ccccc1)NC1CCCCNC1=O (stereo not given)	17%	-3%	-5%	-2%	-3%	1%
